CFTR F508del cor: correctors of CFTR F508del function in bronchial epithelial cells; CFBE cells, YFP halide quenching; stimulated with forskolin plus potentiator P3; % fluorescence drop versus neutral controls; activity (quench increase), % at 7.58 µM; actives 0.36% (n = 350,000); AID 720511;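 active = mean added fluorescence quench of at least 8% versus neutral control, with both replicates also reaching 8%; inconclusive = only one of the mean or replicate conditions met; inactive = mean below 8% and not both replicates reaching 8%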;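 also: cells transiently co-express mutant CFTR-F508del with the halide-sensitive YFP; corrector assay measuring rescue of mutant channel to the surface after 24 h compound exposure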
INS-1E GSIS act: primary screen for activators of insulin secretion dependent on glucose, INS-1E cells, GLuc reporter luminescence; INS-1E GLuc reporter insulin secretion, 2-3 h; activation, % at 16.6 µM; actives 0.61% (n = 370,000); AID 743287;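 active = lowest replicate activation of at least 40%, so every replicate reaches that level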
LGR2 inh: inhibitors of bursicon-induced Drosophila LGR2 receptor cAMP signaling; AID 720647; actives 0.35% (n = 380,000); inhibition, % at 9.99 µM; HEK293 LGR2, CRE-luciferase, bursicon-stimulated, 4 h;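 active = drop in luminescence signal, shown as inhibition above about 50% in the replicate tests, limit read from the data, passing the limit was not always enough; inconclusive = probably only some replicates passing the limit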;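 also: agonist challenge used bursicon conditioned medium at about half maximal strength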
EWS-Fli inh: inhibitors of EWS/Fli oncoprotein transcriptional activity. A673 NR0B1-luciferase reporter, viability-normalised. inhibition, % at 12.6 µM. actives 0.67% (n = 350,000);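 active = mean inhibition of at least 50% after viability correction, with every replicate also passing that limit; inconclusive = mean reaches 50% but only one of two replicates passes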;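 also: firefly luciferase signal divided by Alamar Blue viability fluorescence both relative to DMSO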
RAD52 inh: blocks human RAD52 DNA annealing; P43351; recombinant RAD52 DNA annealing, FRET fluorescence; inhibition, % at 18.7 µM; actives 0.46% (n = 360,000); AID 651710;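 active = every replicate showing at least 50% inhibition; inconclusive = mean inhibition at least 50% but not in every replicate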
RAD54 inh: inhibitors of human RAD54 branch migration | RAD54 Holliday junction branch migration, FAM/BHQ fluorescence | inhibition, % at 10.4 µM | actives 0.14% (n = 360,000) | Q92698 | AID 602329;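 active = mean normalized replicate activity at least 40 and at least half of replicates scoring 40 or more; inconclusive = only one of the two criteria met; inactive = mean below 40 and under half of replicates reaching 40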;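 also: inhibitors cause a drop in the FAM fluorescence signal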
Target sequence (Q92698 whole entry, looked up): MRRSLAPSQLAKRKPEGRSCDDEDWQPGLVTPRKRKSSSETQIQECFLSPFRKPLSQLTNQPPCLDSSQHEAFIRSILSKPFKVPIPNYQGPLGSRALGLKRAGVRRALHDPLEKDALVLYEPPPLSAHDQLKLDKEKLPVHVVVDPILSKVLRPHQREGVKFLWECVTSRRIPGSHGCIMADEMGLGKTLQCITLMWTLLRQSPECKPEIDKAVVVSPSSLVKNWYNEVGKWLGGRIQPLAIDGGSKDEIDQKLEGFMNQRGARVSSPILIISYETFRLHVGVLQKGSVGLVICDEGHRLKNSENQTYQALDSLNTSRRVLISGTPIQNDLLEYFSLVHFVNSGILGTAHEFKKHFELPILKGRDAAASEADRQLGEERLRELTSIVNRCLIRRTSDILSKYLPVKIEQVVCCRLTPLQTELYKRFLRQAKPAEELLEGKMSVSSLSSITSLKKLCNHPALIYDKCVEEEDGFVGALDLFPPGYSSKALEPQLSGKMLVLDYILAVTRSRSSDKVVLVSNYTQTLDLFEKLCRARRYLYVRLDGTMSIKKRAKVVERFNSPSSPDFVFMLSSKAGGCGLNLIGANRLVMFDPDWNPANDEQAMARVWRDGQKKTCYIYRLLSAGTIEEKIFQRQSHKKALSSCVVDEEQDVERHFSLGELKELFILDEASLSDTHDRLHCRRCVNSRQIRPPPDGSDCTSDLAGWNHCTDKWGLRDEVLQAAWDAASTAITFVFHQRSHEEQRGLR
DNA binding: binds DNA, flagging false Rad54 inhibitor hits. shares compounds with RAD54 inh. Acridine orange-DNA displacement, fluorescence polarization, 20 min. AC50, µM (series often up to 35 µM). actives 8% (n = 460);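 active = signal drop giving an AC50 within twice the top valid tested concentration of each sample, actives reach about 35 µM in these data; inactive = activity opposite to expected, plus the rest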;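 also: polarization loss reports compound binding to salmon sperm DNA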
DNA binder FP-1: binds DNA displacing acridine orange; shares compounds with EWS-Fli inh; salmon sperm DNA acridine orange fluorescence polarization; AC35, µM (top dose mostly 68 µM); actives 2% (n = 640);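 active = fitted curve reaches a 35% signal fall AC35 below twice the sample's top valid tested dose, actives reach about 48 µM in these data; inactive = the rest, including activity in the rising direction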;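 also: lower polarization ratio signals compound binding to DNA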
DNA binder FP-2: counter-screen for RAD52 inhibitors: DNA binding compounds; actives 8% (n = 1,000); Salmon sperm DNA/acridine orange FP displacement; shares compounds with RAD52 inh; AC50, µM;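 active = fitted half-maximal concentration for signal loss at or below twice the highest dose tested, in every separate run, actives reach about 64 µM in these data; inconclusive = runs disagree, or flat partial signal loss, or poor fit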
A number is an active result; . = inactive; ? = inconclusive; / = no result shown; ! = not confirmed by another sample. In the library only some 1.8% were active in any assay of this set; here they are far more common.

SMILES	CFTR F508del cor	INS-1E GSIS act	LGR2 inh	EWS-Fli inh	RAD52 inh	RAD54 inh	others
Cc1ccnc(NC(=O)CCCc2ccc(N(CCCl)CCCl)cc2)n1	.	.	.	.	.	.
COc1ccc(OC)c(N2C(=O)NC(=O)C3(Cc4cc(C)ccc4N(C)C3)C2=O)c1 (centres undefined)	/	.	.	/	.	.
CC(C)NC(=O)Cn1cc(C(=O)c2ccccc2)c2ccccc21	/	/	/	.	.	.
NC(N)=N/N=C/c1cn(-c2ccccc2)nc1-c1cccs1	.	/	105.6	.	88.0	/	DNA binder FP-2=.
CCC(c1ccc(C)cc1)N1C(=O)C2C3CCC(O3)C2C1=O (centres undefined)	.	.	.	.	.	.
COC(=O)[C@@H]1[C@@H](CO)[C@@H]2Cn3c(ccc(-c4ccccc4)c3=O)[C@H]1N2CC1CCCCC1	.	.	.	.	.	.
O=C1NC(=S)NC(=O)C1=Cc1cccn1-c1ccc(O)cc1	.	.	/	71.5	.	/	DNA binder FP-1=.
CCOC(=O)c1c(C)n(Cc2ccccc2)c2ccc(OCC(O)CNC(C)(C)C)cc12 (centres undefined)	.	.	.	.	51.7	.	DNA binder FP-2=.
CCN1CCN(c2ccc(N)c(C)c2)CC1	.	.	.	.	92.0	76.5	DNA binding=.;DNA binder FP-2=.
COc1ccc2c(c1OC)C(=O)O[C@H]2[C@@H]1c2cc3c(cc2CCN1C)OCO3	.	.	.	.	.	.
COc1ccc(-[n+]2c(-c3ccccc3)cc(-c3ccccc3)cc2-c2ccccc2)cc1	.	.	.	.	.	/
CCN1CCN(S(=O)(=O)c2cnc(Cl)c(Br)c2)CC1	/	.	.	.	/	/
CN(C)c1ccc(/C=C/c2cc[n+](C)c3ccccc23)cc1	.	.	.	.	64.4!	/	DNA binder FP-2=8.3µM
COc1cc2c(cc1OC)-c1c(OC)c(OC)cc3c1C(C2)N(C)CC3 (centres undefined)	.	.	.	.	71.1	61.6	DNA binder FP-2=.
O=c1c2ccccc2nc(-c2cccs2)n1-c1ccccc1	/	/	/	/	/	.
CC(=O)OC1CC(OC2C(O)CC(OC3C(O)CC(OC4CCC5(C)C(CCC6C5CCC5(C)C(C7=CC(=O)OC7)CCC65O)C4)OC3C)OC2C)OC(C)C1OC1OC(CO)C(O)C(O)C1O (centres undefined)	.	/	85.8	52.9	.	/	DNA binder FP-1=.
CCOc1cc(C=C2C(=O)NC(=S)NC2=O)ccc1O	.	.	.	.	.	.
O=c1nc(/C=C/c2ccc(Cl)cc2Cl)cc(C(F)(F)F)[nH]1	.	.	.	.	.	.
Cc1ccc(C2N(c3ccccn3)C(=O)C3CCCN32)o1 (centres undefined)	.	.	.	.	.	.
COC(=O)C1=C(c2cc3ccccc3s2)C[C@@H]2CC[C@H]1N2C(=O)NCCS(C)=O (some centres undefined)	.	.	.	.	.	.
Nc1ccc(CC2=NCCN2)cc1	.	.	.	.	83.6	/	DNA binder FP-2=62.9µM
COc1ccc(C)cc1NC(=O)N1CCC2(CC1)OCCO2	.	.	.	.	.	/
O=C([O-])c1ccc(-[n+]2c(-c3ccccc3)cc(-c3ccccc3)cc2-c2ccccc2)cc1	.	.	.	.	56.5	.	DNA binder FP-2=.
C[C@@H]1O[C@@H](O[C@H]2C[C@@H](O)[C@]3(CO)[C@H]4[C@H](O)C[C@]5(C)[C@@H](C6COC(=O)C6)CC[C@]5(O)[C@@H]4CC[C@]3(O)C2)[C@H](O)[C@H](O)[C@H]1O (some centres undefined)	.	/	81.2	70.3	.	.	DNA binder FP-1=.
CC[n+]1c(/C=C/C=C/c2ccc(N(C)C)cc2)sc2ccccc21	.	.	.	.	.	.
SMILES	CFTR F508del cor	INS-1E GSIS act	LGR2 inh	EWS-Fli inh	RAD52 inh	RAD54 inh	others
Cc1cc(N2CCN(C)CC2)nc2ccccc12	.	.	.	.	.	.
CCOC(=O)c1c(C)n(Cc2ccccc2)c2ccc(OCC(O)Cn3nc(C)nc3C)cc12 (centres undefined)	.	.	.	.	.	.
CC(=O)C1CCC2C3C(N4CC4)CC4=CC(=O)CCC4(C)C3CCC12C (centres undefined)	.	/	/	.	.	/
Oc1ccc(-[n+]2c(-c3ccccc3)cc(-c3ccccc3)cc2-c2ccccc2)cc1	.	.	103.0	.	60.1	.	DNA binder FP-2=.
COC(=O)[C@H]1[C@H](CO)[C@H]2Cn3c(ccc(-c4ccccc4F)c3=O)[C@@H]1N2CC1CCCC1	/	.	.	66.2	.	.	DNA binder FP-1=.
COc1ccc(C(=O)N/N=C/C23CC[C@@H](O)CC2(O)CC[C@@H]2[C@@H]3CCC3(C)C(C4=CC(=O)OC4)CCC23O)cc1 (some centres undefined)	.	.	.	.	.	/
CC1OC(OC2CC(O)C3(CO)C4C(O)CC5(C)C(C6=CC(=O)OC6)CCC5(O)C4CCC3(O)C2)C(O)C(O)C1O (centres undefined)	14.9	/	89.6	67.7	.	.	DNA binder FP-1=.
COc1cc2c(cc1OC)-c1c3c(cc4c1[C@@H](C2)N(C)CC4)OCO3	.	.	.	.	100.2	104.4	DNA binder FP-2=.
CCCN(CCC)CCc1c[nH]c2ccccc12	.	.	.	.	.	/
C[C@@H]1O[C@@H](O[C@@H]2C=C3CC[C@@H]4C(CC[C@]5(C)[C@@H](c6ccc(=O)oc6)CC[C@]45O)[C@@]3(C)CC2)[C@H](O)[C@H](O)[C@H]1O (some centres undefined)	23.6	.	86.0	70.9	.	.	DNA binder FP-1=.
Fc1ccc2c(c1)nnn2C1CCN(Cc2c(Cl)cccc2Cl)CC1	/	.	.	/	/	.
COC1C(C)OC(OC2CC(C)(O)Cc3cc4c(c(O)c32)C(=O)c2c(O)cc3c(c2C4=O)OC2OC3(C)C(O)C(N(C)C)C2O)C(OC)C1(C)OC (centres undefined)	20.4	.	.	55.7	.	/	DNA binder FP-1=1.26µM
CN1CCC(N(C)c2nc(-c3ccccc3)nc3ccccc23)CC1	/	.	.	/	.	67.1	DNA binding=.
Cn1c(CN2CCN(C(=O)COc3ccccc3)CC2)nc2cc([N+](=O)[O-])ccc21	.	.	.	.	.	/
CN(C)c1ccc(/C=C/C=C/c2sc3ccccc3[n+]2C)cc1	.	.	.	.	63.2	.	DNA binder FP-2=?
C[C@@H]1O[C@@H](O[C@@H]2C=C3CCC4C(CC[C@]5(C)[C@@H](c6ccc(=O)oc6)CC[C@]45O)[C@@]3(C)CC2)[C@H](O)[C@H](O)[C@H]1O (some centres undefined)	.	.	.	71.3	.	.	DNA binder FP-1=.

From PubChem
